We go through seven molecules from PubChem BioAssay (NCI).

Compounds without any hit were thinned out: in the full panel of roughly 83,000, 20% have a hit.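 48-hour exposure, single concentration, 96-well plates; percent growth endpoint where 0 means no net growth. Active: below 10.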 Unmarked numbers belong to inactive results. Calls of active or inactive are those of the source.

Experiment in all cases: NCI-60 one-dose screen, 48 h (100 = growth as untreated, 0 = no growth, -100 = all killed)
One experiment deals with NCI-H23 lung. Conditions: 10 µM unless noted.
The subject of the next experiment is NCI-H226 lung. Conditions: 10 µM unless noted.
Another experiment concerns NCI-H322M lung. As to conditions: 10 µM unless noted.
The subject of the next experiment is HOP-62 NSCLC. Conditions: 10 µM unless noted.
A further experiment concerns NCI-H460 lung. As to conditions: 10 µM unless noted.
A further experiment relates to HOP-92 NSCLC. Conditions: 10 µM unless noted.
The subject of the next experiment is NCI-H522 lung. As to conditions: 10 µM unless noted.
A further experiment concerns A549/ATCC NSCLC. Conditions: 10 µM unless noted.
Another experiment deals with 786-0 renal. As to conditions: 10 µM unless noted.
The subject of a further experiment is COLO 205 colon. As to conditions: 10 µM unless noted.
The subject of another experiment is DU-145 prostate. Conditions: 10 µM unless noted.
The next experiment concerns K-562 leukemia. Conditions: 10 µM unless noted.
In a further experiment the test system is MALME-3M melanoma. Conditions: 10 µM unless noted.
For another experiment, the system named is MDA-MB-231 breast. Conditions: 10 µM unless noted.
A further experiment deals with RXF 393 renal. As to conditions: 10 µM unless noted.
The next experiment deals with SF-268 CNS. As to conditions: 10 µM unless noted.
In the next experiment the test system is SF-295 CNS. Conditions: 10 µM unless noted.
Another experiment deals with SF-539 CNS. Conditions: 10 µM unless noted.
The subject of another experiment is UACC-257 melanoma. Conditions: 10 µM.
For another experiment, the system named is M14 melanoma. Conditions: 10 µM unless noted.

Take `Cn1cc(-c2nn3cc(-c4ccncc4)nc3s2)c2cc(Cl)ccc21`: the growth with NCI-H23 lung is 44.5%; in the experiment on NCI-H226 lung it was 86.1%; with NCI-H322M lung, 78.3%; in the experiment with HOP-62 NSCLC it was 67.4%; in the experiment on NCI-H460 lung, 51.5%; in the experiment on HOP-92 NSCLC it was 0.128% (active). The growth in the experiment with NCI-H522 lung is 46%; in the experiment with A549/ATCC NSCLC, 64%; in the experiment with 786-0 renal it was 89.1%; in the experiment on COLO 205 colon, 31.9%; in the experiment on DU-145 prostate, 74.3%; with K-562 leukemia, -1.66% (active). The growth is 48.2% in the experiment with MALME-3M melanoma; 73.5% in the experiment with MDA-MB-231 breast; 75.9% in the experiment with RXF 393 renal; 67.9% in the experiment on SF-268 CNS; 35.1% in the experiment on SF-295 CNS; 82.1% in the experiment on SF-539 CNS. The growth was 89.1% in the experiment with UACC-257 melanoma and 52.5% in the experiment on M14 melanoma.
With `COc1cc(C(=O)C[n+]2ccc3ccccc3c2)cc(OC)c1OC`, the growth is 96.6% in the experiment on NCI-H23 lung; 95.9% in the experiment on NCI-H226 lung; 98.3% in the experiment with NCI-H322M lung; 97.3% in the experiment on HOP-62 NSCLC; 101% in the experiment with NCI-H460 lung; 80% in the experiment on HOP-92 NSCLC. For the same molecule, the growth with NCI-H522 lung was 92.9%; in the experiment on A549/ATCC NSCLC, 105%; in the experiment with 786-0 renal, 102%; in the experiment with COLO 205 colon it was 103%; in the experiment with DU-145 prostate, 105%; in the experiment on K-562 leukemia it was 91.7%. For the same molecule, the growth in the experiment with MALME-3M melanoma is 91.5%; in the experiment with MDA-MB-231 breast, 93.3%; in the experiment with RXF 393 renal, 101%; in the experiment with SF-268 CNS it was 100%; in the experiment on SF-295 CNS it was 100%; with SF-539 CNS it was 100%. In addition, the growth with UACC-257 melanoma was 103%; with M14 melanoma, 98.1%.
As to `CCOc1ccc2nc(NC(=O)Nc3ccccc3C)sc2c1`, the growth in the experiment on NCI-H23 lung is 76.4%; in the experiment with NCI-H226 lung it was 38.3%; in the experiment with NCI-H322M lung, 87%; in the experiment on HOP-62 NSCLC, 49%; in the experiment on NCI-H460 lung it was 42.4%; in the experiment with HOP-92 NSCLC, 126%. Moreover, the growth was 32.7% with NCI-H522 lung; 54.7% in the experiment with A549/ATCC NSCLC; 64.9% in the experiment on 786-0 renal; 49.9% in the experiment on COLO 205 colon; 70.3% with DU-145 prostate; 14.6% with K-562 leukemia. The growth with MALME-3M melanoma is 48.6%; in the experiment on MDA-MB-231 breast, 71.2%; with RXF 393 renal it was 49.5%; in the experiment with SF-268 CNS it was 78.6%; in the experiment on SF-295 CNS, 35.2%; in the experiment with SF-539 CNS it was 57.1%. Also, the growth was 68.4% in the experiment on UACC-257 melanoma and 23.4% in the experiment with M14 melanoma.
In the case of `COc1cc(/C=N/n2cnc3oc(-c4ccccc4)cc3c2=N)cc(CN2CCN(C)CC2)c1O`, the growth in the experiment with NCI-H23 lung is 104%; in the experiment on NCI-H226 lung, 87.3%; with NCI-H322M lung it was 108%; in the experiment on HOP-62 NSCLC it was 88.1%; in the experiment on NCI-H460 lung, 108%; in the experiment on HOP-92 NSCLC, 74.9%. Moreover, the growth in the experiment with NCI-H522 lung is 96.9%; in the experiment on A549/ATCC NSCLC, 94.3%; with 786-0 renal it was 62.5%; with COLO 205 colon it was 80.9%; with DU-145 prostate it was 110%; in the experiment with K-562 leukemia, 26.3%. The growth in the experiment on MALME-3M melanoma is 113%; with MDA-MB-231 breast it was 79.3%; in the experiment on RXF 393 renal, 27.7%; with SF-268 CNS it was 93.6%; with SF-295 CNS, 109%; with SF-539 CNS it was 94%. Also, the growth is 106% in the experiment with UACC-257 melanoma and 103% in the experiment with M14 melanoma.
As to `C#C[C@]1(O)CC[C@H]2[C@@H]3CC=C4c5sc(-c6ccc(OC)cc6)nc5CC[C@]4(C)[C@H]3CC[C@@]21C`, the growth is 73.7% in the experiment with NCI-H23 lung; 69.3% with NCI-H226 lung; 74.5% in the experiment with NCI-H322M lung; 70.8% with HOP-62 NSCLC; 43.5% in the experiment with NCI-H460 lung; 102% in the experiment on HOP-92 NSCLC. The growth in the experiment with NCI-H522 lung is 80.6%; with A549/ATCC NSCLC, 74.7%; in the experiment with 786-0 renal it was 16.8%; with COLO 205 colon it was 81.9%; in the experiment on DU-145 prostate, 76.9%; in the experiment with K-562 leukemia it was 14.5%. Further, the growth in the experiment with MALME-3M melanoma was 51%; with MDA-MB-231 breast, 72.3%; in the experiment on RXF 393 renal it was -46.3% (active); in the experiment on SF-268 CNS it was 58.9%; in the experiment with SF-295 CNS, -36.6% (active); in the experiment with SF-539 CNS it was 18.1%. The results for the growth with UACC-257 melanoma and with M14 melanoma were 30.3% and 36.4%, respectively.
Consider `O=C1[C@H]2Cc3c([nH]c4ccccc34)[C@H](c3ccc(Cl)cc3)N2C(=O)CN1C1CCN(Cc2c(Cl)cccc2Cl)CC1`, for which the growth in the experiment on NCI-H23 lung is 86.5%; in the experiment with NCI-H226 lung, 72.5%; in the experiment with NCI-H322M lung, 96.9%; in the experiment on HOP-62 NSCLC, 80.1%; with NCI-H460 lung it was 68%; in the experiment on HOP-92 NSCLC, 55.1%. In addition, the growth with NCI-H522 lung was 75.3%; in the experiment with A549/ATCC NSCLC it was 66.9%; with 786-0 renal, 66%; in the experiment on COLO 205 colon it was 54.8%; with DU-145 prostate, 76.9%; in the experiment with K-562 leukemia, 6.9% (active). The growth was 79.6% with MALME-3M melanoma; 72.5% with MDA-MB-231 breast; 53.9% in the experiment on RXF 393 renal; 64.2% with SF-268 CNS; 86.8% with SF-295 CNS; 75.2% with SF-539 CNS. The values for the growth in the experiment on UACC-257 melanoma and in the experiment on M14 melanoma were 101% and 71.5%, respectively.
Regarding `CC[C@]12C=CCN3CC[C@]4(C(=C(C(=O)OC)C1)Nc1cc5c(cc14)[C@@H]1[C@H](O5)[C@@H](O)[C@@]4(CC)CC(C(=O)OC)=C5Nc6cc(OC)ccc6[C@@]56CCN1[C@@H]46)[C@@H]32`, the growth in the experiment with NCI-H23 lung was -44.5% (active); in the experiment with NCI-H226 lung, -1.39% (active); in the experiment on NCI-H322M lung, 15%; in the experiment on HOP-62 NSCLC, 24.1%; in the experiment on NCI-H460 lung, 5.78% (active); in the experiment with HOP-92 NSCLC, 37.1%. Also, the growth with NCI-H522 lung was -11.8% (active); with A549/ATCC NSCLC it was 20%; in the experiment with 786-0 renal it was -9.86% (active); in the experiment on COLO 205 colon it was -29.2% (active); in the experiment with DU-145 prostate it was 22.6%; in the experiment on K-562 leukemia it was 9.45% (active). In addition, the growth was 25% in the experiment on MALME-3M melanoma; 20.4% in the experiment on MDA-MB-231 breast; -39.2% (active) in the experiment with RXF 393 renal; 14.9% in the experiment with SF-268 CNS; 15.4% in the experiment on SF-295 CNS; -4.82% (active) in the experiment on SF-539 CNS. In addition, the results for the growth with UACC-257 melanoma and in the experiment with M14 melanoma were 29.5% and 9.29% (active), respectively.
